Screen size: about 220,000 compounds; about 830 (0.38%) were called active. The list is a sample of the results. Entries with a potency or affinity are not part of this list. A number with no mark means an inactive call.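 Rule for the calls: active = compound inhibiting the enzyme by more than half at any dose during confirmatory dose-response retesting; inconclusive = strong single-dose inhibitors picked by rank but not retested; inactive = the rest.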 Non-standard residues stand in square brackets, D forms with d. Residues, ends and D or L forms follow the SMILES beside them. ξ: configuration not given here. *: point of attachment. Cbz = O=C(OCc1ccccc1)*; OBn = c1ccc(CO*)cc1; ξP = O=C(O)C1CCCN1
What follows are compounds tested against Leucine aminopeptidase (Plasmodium falciparum (isolate 3D7)) (UniProt Q8IL11) (assay: P. falciparum M17LAP inhibitors, primary screen, biochemical, fluorogenic H-Leu-NHMec substrate, 1536-well (AID 1619;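 note: plate controls were full reaction with DMSO carrier for no effect and no enzyme background for full effect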)). Settings: recombinant M17LAP, H-Leu-NHMec fluorogenic kinetic assay; at 30 µM; hits give high values.
Chain of Leucine aminopeptidase (Plasmodium falciparum (isolate 3D7)) (Q8IL11 whole entry, looked up): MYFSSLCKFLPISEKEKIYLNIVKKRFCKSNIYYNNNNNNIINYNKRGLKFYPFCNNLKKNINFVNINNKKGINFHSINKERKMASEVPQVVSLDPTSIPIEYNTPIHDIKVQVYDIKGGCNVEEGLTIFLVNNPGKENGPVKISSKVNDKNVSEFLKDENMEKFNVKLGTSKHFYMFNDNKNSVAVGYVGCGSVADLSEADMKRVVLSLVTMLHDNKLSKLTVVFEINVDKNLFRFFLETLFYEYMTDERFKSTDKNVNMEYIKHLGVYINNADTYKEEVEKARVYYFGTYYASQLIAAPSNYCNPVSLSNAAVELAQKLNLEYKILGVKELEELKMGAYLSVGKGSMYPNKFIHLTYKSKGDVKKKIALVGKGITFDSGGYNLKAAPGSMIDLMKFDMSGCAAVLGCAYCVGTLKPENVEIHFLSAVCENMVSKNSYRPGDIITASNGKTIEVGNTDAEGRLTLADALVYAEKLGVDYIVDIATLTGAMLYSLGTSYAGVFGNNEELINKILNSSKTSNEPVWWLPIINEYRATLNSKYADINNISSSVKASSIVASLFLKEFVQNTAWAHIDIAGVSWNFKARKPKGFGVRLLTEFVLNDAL
`CC(=O)c1nn(-c2cccc(Cl)c2)cc1C(=O)c1ccco1` showed an inhibition of -0.97%. With `CC(=O)c1cc(Cl)ccc1OC(=O)c1ccco1` the inhibition was -7.24%. With `CN(C)CCNC(=O)C(c1ccccc1)c1ccccc1` the inhibition was 4.43%. With `COc1cccc(C(=O)NNC(=O)C(=O)N2CCCCC2)c1` the inhibition was 5.57%. `O=C(Nc1ccc(C(=O)O)cc1)/C(=C\c1ccc2c(c1)OCO2)NC(=O)c1ccc(Br)o1` gave an inhibition of 12%. `O=C(Nc1cccc(C(=O)O)c1)/C(=C/c1ccc2c(c1)OCO2)NC(=O)c1cccc(Br)c1` was tested, and the inhibition was 51.7%. In the case of `COCCn1nnnc1C(c1ccccc1OC)N1CCN(c2ccccc2F)CC1` (stereo unspecified), the inhibition is reported as 0.44%. With `O=C(Cc1ccccc1)N1CCCC(c2nc(-c3ccc(S(=O)(=O)N4CCCC4)cc3)no2)C1` (stereo unspecified) the inhibition was 0.8%. `O=C(O)CCn1cc(/C=C/C(=O)c2ccc(Cl)cc2)c(-c2ccc(Br)cc2)n1` was tested, and the inhibition was 31.8%. Compound `O=C(O)CCn1cc(/C=C/C(=O)c2ccc(Cl)cc2)c(-c2cccc(Br)c2)n1` has an inhibition of 6.04%. With `Nc1nonc1C(=O)N/N=C/c1cccc([N+](=O)[O-])c1` the inhibition was 39.7%. In the case of `CN(C)c1ccc(/C=N/NC(N)=S)cc1[N+](=O)[O-]`, the inhibition is reported as -6.38%. Work on `CCCNS(=O)(=O)c1ccc(N2CCCC2=O)c([N+](=O)[O-])c1` yielded an inhibition of -2.44%. Work on `CC(C)N(C(=O)C1CC(=O)OC12CCCCC2)C(C)C` (stereo unspecified) yielded an inhibition of -0.49%. With `CCC(=O)Nc1c(-c2ccc(OC)cc2)c(=O)c2ccccc2n1C` the inhibition was 0.6%. `Cc1ccc(NS(=O)(=O)Cc2ccccc2)nc1` gave an inhibition of -10.1%. Compound `O=S(=O)(Cc1ccccc1)Nc1ccc(Br)cn1` has an inhibition of 8.11%. `Cc1nc2c(cc1C(=O)N/N=C/c1ccc(O)c(O)c1)c(=O)n(C)c(=O)n2C` gave an inhibition of 13.8%. With `Cc1ccccc1N1C(=O)CC2(CCCC2)CC1=O` the inhibition was -2.41%. `Cc1ccc(/C=C2\NC(=S)NC2=O)cc1[N+](=O)[O-]` showed an inhibition of -1.94%. `CN(C)c1ccc(/C=N/N=C(N)N)cc1[N+](=O)[O-]` showed an inhibition of 58.3%. `COc1cc(/C=N/NC(N)=O)ccc1OC(=O)c1ccc(C)cc1` showed an inhibition of -1.66%. `Cc1ccc(-n2nnc3c(=O)n(CC(=O)N4CCC(C)CC4)cnc32)cc1` showed an inhibition of 13.8%. Work on `OC1COC(OCC2OC(OCc3ccccc3)C(O)C(O)C2O)C(O)C1O` (stereo unspecified) yielded an inhibition of -0.69%. Compound `Cc1ccc(C(=O)O/N=C(\c2ccccc2)c2cccnc2)cc1` has an inhibition of -5.37%. Work on `CC(=O)C1(C)N(O)C(C)(C)C(c2cccs2)=[N+]1[O-]` (stereo unspecified) yielded an inhibition of 11.1%. `CC1(C)N(O)CC(c2cccs2)=[N+]1[O-]` gave an inhibition of 39.9%. Compound `NNC(=O)c1ccc(COc2ccc3ccccc3c2)o1` has an inhibition of 7.87%. Compound `O=C1c2ccccc2C(=O)N1/N=C/c1ccc(O)c(O)c1O` has an inhibition of 9.31%. With `COc1cc(/C=N/N2C(=O)C3C4C=CC(CC4)C3C2=O)ccc1O` (stereo unspecified) the inhibition was 18.2%. With `COc1cc(/C=N/N2C(=O)c3ccccc3C2=O)ccc1O` the inhibition was 10.3%. For `O=C1C2C3C=CC(CC3)C2C(=O)N1/N=C/c1ccc(O)cc1` (stereo unspecified), the inhibition was 12.3%. In the case of `O=C(Cn1cnc2c(cnn2-c2ccccc2)c1=O)NC1CCCC1`, the inhibition is reported as -1.27%. For `O=C(Nc1cccnc1)c1ccccc1O`, the inhibition was 8.37%. Work on `CCN(C(=O)COC(=O)c1cc(-c2ccccc2)nn1-c1ccccc1)C1CCS(=O)(=O)C1` (stereo unspecified) yielded an inhibition of -0.44%. `COc1ccc(NC(=O)CSc2nnc(-c3cccs3)n2-c2ccccc2)cc1` was tested, and the inhibition was 0.69%. `O=C(CSc1nnc(-c2cccs2)n1-c1ccccc1)Nc1ccccc1` was tested, and the inhibition was 8.55%. For `CCOC(=O)C1=C(O)C(=O)N(c2ccc(S(N)(=O)=O)cc2)C1c1cccc([N+](=O)[O-])c1` (stereo unspecified), the inhibition was 0.08%. Work on `O=C(C1=C(O)C(=O)N(CCN2CCOCC2)C1c1ccncc1)c1ccco1` (stereo unspecified) yielded an inhibition of 17.6%. `Cc1c(NC(=O)C(C)Sc2ccccc2)c(=O)n(-c2ccccc2)n1C` (stereo unspecified) was tested, and the inhibition was 8.89%. In the case of `Cc1c(NC(=O)CSc2nnc(Nc3ccccc3)s2)c(=O)n(-c2ccccc2)n1C`, the inhibition is reported as 20.1%. With `Cc1ccc(SC(C)C(=O)Nc2c(C)n(C)n(-c3ccccc3)c2=O)cc1` (stereo unspecified) the inhibition was -0.12%. In the case of `Cc1nnc(SC(C)C(=O)Nc2c(C)n(C)n(-c3ccccc3)c2=O)n1N` (stereo unspecified), the inhibition is reported as 11.1%. `O=C(O)CCn1c(C2CCCCC2)nc2ccccc21` showed an inhibition of 10.6%. `CCc1cccc(NC(=O)CCSCCC(=O)Nc2cccc(CC)c2)c1` was tested, and the inhibition was 10.7%. `O=C(CSCc1cccc(CSCC(=O)Nc2ccccc2)n1)Nc1ccccc1` gave an inhibition of 6.32%. In the case of `CC(C)OC(=O)CSc1ncnc2c1cnn2-c1ccccc1`, the inhibition is reported as -11.6%. `S=C(NCc1ccco1)Nc1ccccc1Cl` showed an inhibition of 2.12%. `Cc1cc(NS(=O)(=O)c2ccc(NC(=O)c3cnc4sccn4c3=O)cc2)nc(C)n1` was tested, and the inhibition was -3.04%. With `Cc1cc(C)nc(NS(=O)(=O)c2ccc(NC(=O)CN3C(=O)c4ccccc4C3=O)cc2)n1` the inhibition was 8.34%. `Cc1noc(NS(=O)(=O)c2ccc(NC(=O)c3cnc4scc(C)n4c3=O)cc2)c1C` gave an inhibition of 49.8%. `COc1cc(NS(=O)(=O)c2ccc(NC(=O)CN3C(=O)c4ccccc4C3=O)cc2)nc(OC)n1` gave an inhibition of 45.7%. Work on `CN1C(=O)CS(=O)c2ccc(C(=O)NCCC3=CCCCC3)cc21` (stereo unspecified) yielded an inhibition of -0.02%. `CCC(=O)N(Cc1ccc(C)cc1)Cc1cc2cc3c(cc2[nH]c1=O)OCO3` was tested, and the inhibition was -7.35%. `O=C(c1ccccc1)N1CCN(C(=O)c2ccccc2)C1c1ccccc1` gave an inhibition of -9.12%. With `O=C(CSCc1nc2c(nnn2Cc2ccc(F)cc2)c(=O)[nH]1)Nc1c(Cl)cc(Cl)cc1Cl` the inhibition was 30.5%. For `Cc1cccc(NC(=O)CSCc2nc3c(nnn3Cc3ccc(F)cc3)c(=O)[nH]2)c1C`, the inhibition was 22.9%. In the case of `CN1CCN(C(=O)C2=C[C@@H](c3ccccc3)C[C@@H](OCCCCO)O2)CC1`, the inhibition is reported as 2.48%. `COc1ccc(Br)cc1/C=N/Nc1cccc(C(=O)O)c1` showed an inhibition of 25%. Compound `C=CCOc1c(CNc2cccc(C(=O)O)c2)cccc1OC` has an inhibition of 1.85%. With `O=C(NNC(=O)C1[C@H]2CCCC[C@@H]12)Nc1cccc2ccccc12` (stereo partly specified) the inhibition was 0.58%. `C/C(=N/OC(=O)c1c(F)cccc1F)c1nccs1` showed an inhibition of -5.2%. `CC(=O)C1=C(O)C(=O)N(c2ccc(Br)cn2)C1c1ccc(F)cc1` (stereo unspecified) gave an inhibition of 20.5%. `O=C(CNC(=O)OCc1ccccc1)NCC(=O)N1CCCC1C(=O)OCc1ccccc1` (stereo not drawn) (Cbz-Gly-Gly-[ξP]-OBn) showed an inhibition of 2.1%. `O=C(O)CCC(=O)N1CCC[C@H]1C(=O)O` gave an inhibition of 3.33%. Compound `Cc1ccc(C(=O)CN(C(=O)c2ccc(Cl)c(Cl)c2)N2C(=O)C3C4C=CC(C4)C3C2=O)cc1` (stereo unspecified) has an inhibition of -2.9%. Compound `CCCc1cc(=O)[nH]c(SCC(=O)Nc2ccc3c(c2)CCC3)n1` has an inhibition of 19.8%. `COc1cccc(NC(=O)CSc2ncc(S(=O)(=O)c3ccccc3)c(=O)[nH]2)c1` was tested, and the inhibition was 9.3%. `Cc1ccc(NC(=O)CSc2ncc3ccccn23)cc1C` was tested, and the inhibition was -1.12%. Compound `O=C(CSc1ncc(S(=O)(=O)c2ccccc2)c(=O)[nH]1)Nc1ccccc1Cl` has an inhibition of 28.8%. `Cc1ccc(NC(=O)CSc2ncn(-c3ccccc3)n2)cc1C` showed an inhibition of 3.12%. With `O=C(CSc1nc(-c2ccco2)cc(C(F)(F)F)n1)Nc1ccc2c(c1)CCC2` the inhibition was 15.2%. Work on `Cc1ccc2nc(SCC(=O)Nc3ccc4c(c3)CCC4)[nH]c2c1` yielded an inhibition of -0.04%. In the case of `O=C(CSc1ncccn1)Nc1ccc2c(c1)CCC2`, the inhibition is reported as -3.11%. `COc1cc(/C=C/C(=O)c2c(O)cc(C)oc2=O)cc(OC)c1O` showed an inhibition of 23.1%. `CCOC(=O)c1sc(NNC(=O)c2ccc(F)cc2)nc1C` gave an inhibition of 4.21%. With `CC(=O)c1cc(-c2ccccc2)n(CC(=O)N2CCC(N3CCCCC3)CC2)c1C` the inhibition was 5.06%. Compound `CCOCc1nc(C)c(Cl)c(NS(=O)(=O)c2ccc(N)cc2)n1` has an inhibition of -2.71%. With `CCCCCCCCn1c(N2CCN(c3cccc(Cl)c3)CC2)nc2c1c(=O)[nH]c(=O)n2C` the inhibition was 0.06%. `COc1ccc(NC(=O)CSc2nc3c(c(=O)[nH]2)CCC3)cc1OC` gave an inhibition of 7.54%. With `CCCn1c(SCC(=O)Nc2ccc3c(c2)CCC3)n[nH]c1=O` the inhibition was 24.5%. With `Cc1ccc(NC(=O)CSc2n[nH]c(-c3ccncc3)n2)cc1C` the inhibition was 13.3%. Compound `COc1ccc2nc(SCC(=O)Nc3ccc4c(c3)CCC4)[nH]c2c1` has an inhibition of 5.26%. `CCOC(=O)c1ccc(NC(=O)CSc2nc(SC)ns2)cc1` was tested, and the inhibition was 4.11%. Work on `COc1ccc(C(=O)CNc2ccc(C)cc2C)cc1` yielded an inhibition of -4.8%. `O=C(CSc1nc2nn(-c3ccccc3)c(=O)c-2c2n1CCCCC2)NCCc1ccccc1` gave an inhibition of -13.9%. `O=C(Nc1cc2c(oc1=O)CCCC2=O)c1ccccc1` showed an inhibition of 1.43%. For `COc1cccc(C2C(C(=O)Nc3ccccc3)=C(C)N=c3s/c(=C/c4ccc(OCC(=O)O)cc4)c(=O)n32)c1` (stereo unspecified), the inhibition was 55.7%. `CC1=C(C(=O)Nc2ccccc2)C(c2ccc(Cl)cc2)n2c(s/c(=C/c3cccc(OCC(=O)O)c3)c2=O)=N1` (stereo unspecified) gave an inhibition of 4.09%. `N=C1N(/N=C/c2ccccc2)C(=Nc2ccccc2)C(=S)N1c1ccccc1` gave an inhibition of 16.1%. In the case of `O=C1CC(N2CCC(c3nc4ccccc4s3)CC2)C(=O)N1Cc1ccccc1` (stereo unspecified), the inhibition is reported as -10.9%.

Source: PubChem BioAssay AID1619 (SRMLSC, 2009)
